# Sampled rows, rich in hits. Any-hit rate of the full collection: about 9.9%.
# Tau fluor counter: counter-screen for tau fibril formation inhibitors. AID 1463. 280,000 compounds, 0.93% hits. tau K18 P301L Alexa594 fluorescence, heparin fibrillization. Potency, µM (highest dose often 57.7 µM); also: nearly all actives have a fitted effect of over 55% in size
#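 Human K18 P301L tau (15 uM unlabeled plus 0.24 uM Alexa 594-labeled, final) in 100 mM sodium acetate pH 7 was mixed with compound and 20 uM heparin and incubated 6 hr at 37 C.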
# ALDH1A1 block: blocks purified human ALDH1A1 activity. 220,000 compounds, 7.3% hits. Potency, µM (top dose mostly 75.3 µM), actives largely listed as inhibitors. Purified ALDH1A1, NADH fluorescence, propionaldehyde substrate; active = well fitted inhibition curve with a large enough effect, not every such curve was filed as active; inconclusive = small, poorly fitted or top-dose-only effect, or another doubt; inactive = no such curve, though single readings can be large or run the other way
# KDM4E inh: inhibitors of human JMJD2E histone demethylase; 230,000 compounds, 1.6% hits; B2RXH2; JMJD2E catalytic domain, FDH-coupled NADH fluorescence (FDH is formaldehyde dehydrogenase); Potency, µM (series often up to 57.1 µM), actives largely listed as inhibitors; active = well fitted inhibition curve with a large enough effect, not every such curve was filed as active; inconclusive = small, poorly fitted or top-dose-only effect, or another doubt; inactive = no such curve, though single readings can be large or run the other way; also: nearly all actives have a fitted effect of over 50% in size
# Target sequence (B2RXH2 1-337 limits assumed): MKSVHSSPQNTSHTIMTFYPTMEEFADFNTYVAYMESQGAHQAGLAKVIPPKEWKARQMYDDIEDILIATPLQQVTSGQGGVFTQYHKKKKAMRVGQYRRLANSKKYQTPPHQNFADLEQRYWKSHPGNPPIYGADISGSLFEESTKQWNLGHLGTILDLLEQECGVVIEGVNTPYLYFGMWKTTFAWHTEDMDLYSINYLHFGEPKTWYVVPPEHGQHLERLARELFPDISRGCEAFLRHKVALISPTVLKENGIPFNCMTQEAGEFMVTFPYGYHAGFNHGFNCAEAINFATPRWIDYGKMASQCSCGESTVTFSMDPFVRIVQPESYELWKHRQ
# HPGD inh: blocks human HPGD enzyme activity. Potency, µM, hits mostly inhibitors. purified HPGD, NADH fluorescence kinetic, PGE2 substrate. P15428. 150,000 compounds, 4.3% hits; active = well fitted inhibition curve with a large enough effect, not every such curve was filed as active; inconclusive = small, poorly fitted or top-dose-only effect, or another doubt; inactive = no such curve, though single readings can be large or run the other way
# Target sequence (P15428 whole entry, looked up): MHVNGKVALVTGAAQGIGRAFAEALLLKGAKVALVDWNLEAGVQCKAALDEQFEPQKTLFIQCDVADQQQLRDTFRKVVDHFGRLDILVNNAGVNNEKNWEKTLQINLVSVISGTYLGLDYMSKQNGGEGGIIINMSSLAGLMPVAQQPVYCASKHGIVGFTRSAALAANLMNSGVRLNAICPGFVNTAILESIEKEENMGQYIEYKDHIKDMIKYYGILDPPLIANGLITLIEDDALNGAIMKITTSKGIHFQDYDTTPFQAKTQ
#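 NADH formation kinetics: reaction with 30 uM PGE2 and 1 mM NAD+ (final), 20 nM enzyme, Tris-HCl pH 8 with Tween 20, after 15 min compound preincubation at room temperature. Fluorescence change, last versus first of five reads.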
# Tau FP inhib: inhibitors of human tau fibril formation; K18 P301L tau heparin fibrillization, Alexa594 FP, 6 h; Potency, µM (doses to about 57.7 µM), most hits filed as inhibitors; P10636; 280,000 compounds, 0.39% hits; also: nearly all actives have a fitted effect of over 55% in size
#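 FP of Alexa 594-tau after heparin (20 uM) induction. Substrate: human K18 P301L, 15 uM unlabeled, 0.24 uM labeled. Buffer 100 mM sodium acetate pH 7. 6 hr, 37 C.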
# Tau ThT inhib: inhibitors of human tau fibril formation, thioflavin T binding; recombinant tau K18 P301L (four-repeat tau fragment), heparin-induced fibrillization, ThT fluorescence; Potency, µM (titrated, usually from 57.4 µM), usual class: inhibitors; 270,000 compounds, 2.1% hits; also: nearly all actives have a fitted effect of over 55% in size
#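 Aggregation was driven by heparin (20 uM final) acting on recombinant tau […] bearing P301L in 100 mM sodium acetate pH 7; fibrils were detected with Thioflavin T.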
# A number is an active result; - = inactive; ? = inconclusive; . = no result given; [ ] = remark or other dose. Unless noted, calls follow the shape of the dose curve; as a rule, active = well fitted curve in the direction sought with a large enough effect; inconclusive = small, poorly fitted or top-dose-only effect, or another doubt; inactive = no such curve, though single readings can be large; an effect the other way counts as inactive or inconclusive.
SMILES,Tau fluor counter,ALDH1A1 block,KDM4E inh,HPGD inh,Tau FP inhib,Tau ThT inhib
COC(=O)C1=C(C)N(Cc2ccccc2)C(=O)N[C@@H]1c1ccccc1,-,-,-,-,-,-
COc1cc(-c2cc(=O)c3c(O)c(OC)c(OC)c(OC)c3o2)cc(OC)c1OC,-,11.2µM,-,-,-,-
Cc1cc([N+](=O)[O-])ccc1N=Nc1c(N)[nH]n(-c2ccccc2)c1=O,?,?,-,.,?,16µM
O=C(CN1CCCN(S(=O)(=O)c2ccc(F)cc2)CC1)Nc1ccccc1Br,-,28µM,-,-,-,?
CC(=O)C1=C(C)NC(SCC(=O)c2ccc(Cl)cc2Cl)=C(C#N)C1c1ccco1 (stereo not given),?,?,-,?,-,?
COc1ccc2cc(CN(Cc3cccnc3)Cc3nnnn3Cc3ccccc3)c(=O)[nH]c2c1,-,8.91µM,-,-,-,-
CCc1ccc2[nH]c(=O)c(C(c3nnnn3Cc3ccco3)N3CCC(C)CC3)cc2c1 (stereo not given),-,?,-,?,-,-
COc1cccc(NC(=O)Cc2nnc(SCC(=O)c3ccccc3)n2C)c1,-,8.9µM,-,32µM,-,-
CC1CC(C)(C)NC(=S)N1CCCC(=O)Nc1ccc(Cl)cc1 (stereo not given),-,-,-,.,-,-
O=C(O)/C=C\C(=O)Nc1ccc(N2CCN(c3ccc(Cl)c(Cl)c3)CC2)cc1,?,6.3µM,?,.,?,2.2µM
O=C(Nc1ccccc1Cl)Nc1ccccc1Cl,-,.,-,.,-,.
CCCSc1ncc(Cl)c(C(=O)Nc2sc(C(C)=O)c(C)c2C(=O)OCC)n1,-,.,.,.,-,-
C=CCSC(=C(C#N)C#N)c1cc2c([nH]1)CCCC2,?,?,-,-,-,10µM
O=C(c1ccco1)N(CCC(c1ccccc1)c1ccco1)Cc1ccccc1 (stereo not given),-,8.91µM,-,-,-,?
COc1cccc(/C(O)=C2/C(=O)C(=O)N(CCN3CCOCC3)C2c2cccnc2)c1 (stereo not given),-,3.55µM,?,-,-,-
COc1ccccc1OCC(=O)Sc1ccc(C)cc1,-,-,-,31.6µM,-,?
O=C(O)C[C@H](Cc1ccccc1Cl)C(=O)O,.,-[13.5 µM],.,-,.,.
Cc1ccc(-c2nnc(SCC(=O)c3ccc(Cl)cc3)n2-c2ccccc2)cc1,-,.,.,.,-,-
Cc1nc(N2C(=O)c3oc4ccccc4c(=O)c3C2c2cccc(OCCC(C)C)c2)sc1C (stereo not given),-,.,.,.,-,-
C/C=C/c1ccc2oc(-c3ccc(O)cc3)c(C)c2c1,14µM[quencher],?,?,?,?,18µM
CC1(C)CC(=O)C(C=Nc2ccc(NC3=C(C#N)C(=O)CC(C)(C)C3)cc2)=C(O)C1,-,7.08µM,?,.,?,-
Oc1ccc2ccccc2c1C=NC1CCCCC1,?,?,-,.,?,25µM
COc1ccc(-c2ccc(CNc3ccc4[nH]c(=O)[nH]c4c3)o2)cc1Cl,?,.,.,.,-,?
Cc1ccc(S(=O)(=O)N2CCC(C(=O)OC(C)C(=O)NCc3ccc4c(c3)OCO4)CC2)cc1 (stereo not given),-,-,-,17.8µM,-,-
CC(=O)C1=C(C)NC(SCC(=O)c2ccccc2)=C(C#N)C1c1ccco1 (stereo not given),?,20µM,-,32µM,-,22µM
SMILES,Tau fluor counter,ALDH1A1 block,KDM4E inh,HPGD inh,Tau FP inhib,Tau ThT inhib
CCCc1cc(=O)[nH]c(SCc2ccccc2Cl)n1,-,-,-,14.1µM,-,?
CCOc1ccc(NS(=O)(=O)c2ccc3nc(-c4ccccc4)[nH]c3c2)cc1,?,.,.,.,20µM,-
Cc1ccc(C(=O)c2nocc2C(=O)c2cccs2)cc1,-,3.16µM,?,22.4µM,-,-
Cc1cc(C(=O)CSc2ncccn2)c(C)n1Cc1ccco1,-,?,?,.,-,-
CCCC(=O)Nc1nc2c(OC)ccc(OC)c2s1,-,16µM,-,-,-,-
O=C(CSc1ccc(-c2ccco2)nn1)NCc1ccccc1,-,?,-,?,-,?
CCOc1ccc(NS(=O)(=O)c2ccc(OC)c(C)c2)cc1,-,?,-,-,-,-
Cc1cc(/C([O-])=C(/C(=S)Nc2ccc(F)cc2)[n+]2ccccc2)c(C)n1-c1ccc(F)cc1,?,-,-,-,-,28.2µM
COc1ccc(-c2nc3oc4cc(OC)ccc4c(=O)c3c(=O)n2Cc2ccco2)cc1,-,?,?,?,-,?
Cc1ccc(N(CC(=O)N2CCN(c3cccc(C)c3C)CC2)S(=O)(=O)c2c(C)nn(C)c2C)cc1,-,.,.,.,-,?
COc1cc2nc(C3CCC3)nc(N3CCN(c4ccccc4OC)CC3)c2cc1OC,-,28.2µM,-,-,-,?
CC(Cl)C(=O)Nc1ncc(C(F)(F)F)cc1Cl (stereo not given),-,7.08µM,?,-,-,-
CCCc1nc(SCc2ccc(Cl)cc2Cl)n[nH]1,-,-,-,16µM,-,-
Cc1ccc(S(=O)(=O)N[C@H]2COC(=O)[C@@H](C)COC(=O)C/C=C\[C@H]2C)cc1,-[11.6 µM],-[13.5 µM],.,.,-[11.6 µM],-[11.5 µM]
O=C(COC(=O)c1ccc([N+](=O)[O-])s1)Nc1ccccc1,-,?,-,-,-,-
O=C(CCCSc1nnnn1-c1ccccc1)c1ccc(F)cc1,-,1.3µM,-,-,-,-
C=CCCCC,.,-,.,-,.,.
O=C(C1CCC(CNS(=O)(=O)c2cccc3cccnc23)CC1)N1CCCC1 (stereo not given),-,-,-,6.3µM,-,-
O=C(CSc1nc2ccccc2nc1Cc1ccccc1)N1CCCc2ccccc21,-,.,.,.,-,-
Nc1nc(SCC(=O)c2ccc(Oc3ccccc3)cc2)n[nH]1,-,14µM,-,-,-,-
CC1=NN(c2ccc(N)cc2)C(=O)C1,-,?,?,-,-,?
CC(C)CNC(=O)COC(=O)c1c2c(nc3ccccc13)/C(=C/c1cccs1)CC2,?,-,?,.,-,?
CCN(CC)c1ccc(C(=O)O)cc1,-,-,?,-,-,-
CC(C)CCNC(=O)CSc1nc2ccccc2s1,-,18µM,-,.,-,-
COc1ccc(/C=C2\CCCC(C(=O)C(F)(F)F)=C2O)cc1,-,0.45µM,-,-,-,?
Cc1cc(C)nc(NC(=O)CSc2ccccn2)n1,-,10µM,-,-,-,-
CCCCc1nc2c(c3c1C[C@H](C)OC3)CN(C(=O)NCc1ccco1)CC2,-[11.6 µM],-[13.5 µM],-[11.4 µM],-,-[11.6 µM],-[11.5 µM]
COc1ccc(NC(=O)CN2C(=O)CCc3cc(S(=O)(=O)N4CCOCC4)ccc32)c(OC)c1,-,.,.,.,-,-
O=C(CCS(=O)(=O)c1cccc2nonc12)N1CCCc2ccccc21,-,11.2µM,-,-,-,-
COc1ccc(Cl)cc1C(=O)Nc1cccc(-c2ccc3nncn3n2)c1,-,-,14µM,.,-,-

# Screens as filed in PubChem BioAssay.
